# Only some compounds are listed: those with a hit (about 21% of all), similar ones and a draw of the others.
# Shiga inhibitor – inhibitors of Shiga toxin in Vero cells; Vero cells, Shiga toxin protein synthesis inhibition reporter; inhibition, % at 38.7 µM; 9.2% of 290,000 active; in the data active = inhibition mostly above about 28%, no sharp cut-off; inactive = mostly below about 43%; also: 0% is about no effect
# Pf growth 96h – P. falciparum growth inhibition at 96 hours | P. falciparum luciferase reporter growth, 96 h | Potency, µM (series often up to 28.7 µM), without a hit: at the highest dose activity change, negative = inhibition, most hits filed as inhibitors | 6.9% of 320,000 active; also: potency is read from the fitted curve at half-maximal effect; % is scaled to controls: 0 for no effect and ±100 for the full control effect
#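 Readout is luminescence from an integrated firefly luciferase in P. falciparum. Red cells, 2% hematocrit and 0.05% parasitemia final, were cultured with compound through two parasite generations (96 hours) at 37 C, 5% CO2.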
# Pf growth 48h – P. falciparum growth inhibition at 48 hours (one generation) | P. falciparum luciferase growth in erythrocytes, 48 h | Potency, µM (top dose mostly 28.7 µM), inactives show at the top dose activity change, negative = inhibition, usual class: inhibitors | 5.9% of 310,000 active | AID 504832; also: potency is read from the fitted curve at half-maximal effect; % is scaled to controls: 0 for no effect and ±100 for the full control effect
#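 Luminescence readout; reporter = integrated firefly luciferase in P. falciparum. RBC culture at 2% hematocrit, 0.1% parasitemia final, 37 C/5% CO2; decreased signal taken as growth inhibition.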
# Cycloheximide cs – counter-screen hit for Shiga toxin inhibitors, cycloheximide; cell reporter, cycloheximide protein synthesis inhibition counterscreen; max response, %; 12% of 300,000 active; AID 2314; in the data active = max response mostly above about 13%, no sharp cut-off; inactive = mostly below about 14%; also: read at 38.3 µM for the half of the compounds with a filed dose; 0% is about no effect
# An asterisk follows results filed as active; ? = inconclusive; / = no result shown; [ ] = remark or other dose. Unless noted, calls follow the shape of the dose curve; as a rule, active = well fitted inhibition curve with a large enough effect; inconclusive = small, poorly fitted or top-dose-only effect, or another doubt; inactive = no such curve, though single readings can be large or run the other way.
SMILES,Shiga inhibitor,Pf growth 96h,Pf growth 48h,Cycloheximide cs
CCNC(=O)CN(c1ccc(F)cc1)S(=O)(=O)c1ccc2c(c1)OCCO2,-4,-1%,1%,-4
COc1ccccc1CNC(=O)c1sccc1-c1ccccc1,11,?,?,0
CCOC(=O)C1=C(CN2c3ccccc3CC2C)NC(=O)NC1c1ccccc1 (stereo unspecified),13,?,?,16
O=C(Nc1nccs1)C1(c2ccc(Cl)cc2)CC1,14,?,?,0
NNc1ncnc2c1cnn2-c1ccccc1,42,/,?,38*
CCCCC(=NCCc1c(C)[nH]c2ccccc12)C1=C(O)CC(c2ccccc2)CC1=O (stereo unspecified),16,?,9.3µM*,-1
CCOC(=O)c1c(C)[nH]c(C(=O)Nc2ccc(C)c(Cl)c2)c1C,103*,?,-55%,35*
CS(=O)(=O)c1ccccc1-c1nnc(-c2ccc(Cl)cc2)o1,64*,2%,36%,19*
O=C(NCCCN1CCOCC1)c1cc2ccccc2oc1=O,25,?,14%,7
FC(F)(F)c1cccc(-c2ccn3ncnc3n2)c1,-1,-1%,0%,-9
Cc1cc(C(=O)NNC(=O)c2ccc(C)s2)c(C)o1,/,49%,1%,/
c1ccc(CCSc2ncnc3nc[nH]c23)cc1,39*,43%,75%,29*
CNC(=O)COc1coc(CN2CCN(c3ccc(F)cc3)CC2)cc1=O,1,?,18%,2
CCCCCC(=O)N/N=C/c1ccco1,15,13µM*,27%,6
CCc1nnc(SCC(=O)NC2CC2)n1CC,-12,-25%,38%,-2
CC(=C/C(=O)O)/C=C/c1cccs1,20,1%[5.75 µM],-2%,1
COc1ccccc1N1CCN(C(=O)c2noc(C(C)C)c2[N+](=O)[O-])CC1,-4,13µM*,0%,-5
CCc1cccc2c(C#N)cn(CC(=O)NCc3ccco3)c12,15,/,10µM*,1
CCc1nc2ccccc2c(C(=O)Nc2cccc(C)c2)c1C,10,?,?,-2
O=C(NNc1ncccc1Cl)c1c(Cl)cccc1Cl,-6,?,-8%,6
N#Cc1nc(COc2ccccc2F)oc1NCc1ccc(F)cc1,64*,12%,/,35*
CCCN(C(=O)c1ccco1)c1nnc(-c2cccc(C)c2)s1,72*,30%,3%,61*
O=C(CCn1c(=S)oc2ccccc21)NC1CCCCCCC1,-7,9%,6%,1
Cn1c(=O)c2ccccc2n(Cc2ccccc2Cl)c1=O,-7,-22%,?,5
CC(=O)Nc1ccc(-c2nc3c(C)cccc3[nH]2)cc1,110*,-8%,-11%,45*
SMILES,Shiga inhibitor,Pf growth 96h,Pf growth 48h,Cycloheximide cs
COc1ccc(N(CC(=O)NCCC2=CCCCC2)S(=O)(=O)c2c(C)[nH]c(=O)[nH]c2=O)cc1,3,-5%,-13%,-1
Cc1nn(-c2ccccc2)c2[nH]c(=O)c(CNCCN3CCOCC3)cc12,-14,-6%,-2%,-2
COc1ccc2c(c1)O[C@@H](c1cccc(C(F)(F)F)c1)[C@H](O)C2=O,3,?,?,1
O=C1CN2NC(=S)N(c3ccccc3)C2=CN1c1ccc(Cl)cc1,-10,11%,8%,-2
Cc1ccc(-c2ccc(/C=N\NC(=O)c3cc4c(ccc5ccccc54)o3)o2)cc1[N+](=O)[O-],10,2.9µM*,?,-2
CCCc1cc(=O)oc2cc(OCC(=O)NCCCN3CCCC3=O)ccc12,-7,?,9%,-3
COCCn1c(C)cc(C(=O)COC(=O)c2n[nH]c3ccccc23)c1C,31,18%,8%,11*
Cc1ccc(C(=O)COC(=O)c2cccs2)cc1,-2,102%,363%,11
CCOc1ccc(C(=O)NC(C)CCc2ccccc2)cc1 (stereo unspecified),29*,-32%,-4%,28*
O=C(NNc1nc(-c2ccccc2)cs1)c1cccs1,9,?,?,18
O=S(=O)(c1cccc(-c2cn3cccnc3n2)c1)N1CCCCCC1,-5,?,?,-1
Cc1ccc(NS(=O)(=O)N2CCOCC2)cc1,-6,?,22%,8
COC(=O)[C@]1(CC(C)C)N[C@H](c2ccc(-c3ccc(F)cc3)c(OC)c2)[C@@H]2C(=O)N(C)C(=O)[C@@H]21,/,1.9µM*,7.4µM*,/
Cc1ccc2nc(SCC(=O)NCc3ccc(F)cc3)nc(=O)n2c1,/,1%,2%,/
Cc1c(C#N)c(O)n(C)c(=O)c1N=Nc1ccc(S(N)(=O)=O)cc1,108*,24%,23%,27
CN(C)CCCNC(=O)C(=O)Nc1ccc2c(c1)N(S(=O)(=O)c1cccs1)CCC2,/,?,9.3µM*,/
CCOC(=O)C1CCCN(C(=O)CCC(=O)Nc2ccc3nc(N4CCOCC4)cc(C)c3c2)C1 (stereo unspecified),21,-14%,10%,24*
C#CCOCCOCCOCCNc1nc(N2CCN(C(=O)[C@H](CCCCN)n3cc(C(N)COC(=O)C(F)(F)F)nn3)CC2)nc(N2CCN(C(=O)[C@H](CCCCN)n3cc(C(N)CC(C)C)nn3)CC2)n1 (stereo partly specified),-8,65%,-1%,-6
O=C(CCN1CCC(c2cccs2)=N1)c1cccs1,69*,38%,59%,42*
COc1ccc(-c2oc3cc(O)c(OC)c(O)c3c(=O)c2OC)cc1,15,?,?,16*
O=C(Nc1ccccc1Cl)NC1CCCCCCC1,57*,?,32%,40*
O=C1c2ccccc2C(Nc2ccc3c(c2)OCCO3)N1c1ccc(Cl)cn1 (stereo unspecified),44,32%,/,9.9*
COc1ccc(-c2cc(-c3ccccc3)nc(SCC(=O)Nc3ncc(C)s3)c2C#N)cc1,-6,?,8.3µM*,-1
COc1ccc(/C=C/C(=O)c2ccccc2)cc1Cn1nnc2ccccc21,27*,?,?,27*
Cc1cccc(NC(=O)c2cc([N+](=O)[O-])ccc2NC2CCCCC2)c1,25,?,8.3µM*,4
SMILES,Shiga inhibitor,Pf growth 96h,Pf growth 48h,Cycloheximide cs
Cn1nnnc1Sc1ncnc2scc(-c3cccc(F)c3)c12,/,?,4.7µM*,/
COc1ccccc1NC(=O)NNC(=O)CCN1CCOCC1,26,70%,?,4
CCCCCc1ccc(-c2ccc(OC)cc2)nc1,13,10µM*,-16%,0
Cc1nn(-c2ccccc2)c2[nH]c(=O)cc(C(F)F)c12,/,35%,1%,/
COc1cc2c(cc1OC)C(COc1ccccc1OC)N(C(C)=O)CC2 (stereo unspecified),-6,-5%,-16%,2
O=C(Cn1nc(C(=O)O)c2ccccc2c1=O)c1cc(F)ccc1F,22,-5%,14%,12
